# What was measured:
# Test in all cases: DAPPL (digital affinity profiling via proximity ligation, sequencing); 10 mM Tris-HCl pH 7.5, 50 mM NaCl, 1 mM DTT, 4% glycerol, room temperature, 30 min; GST-TFs on glutathione beads, 16-mer random dsDNA library, 0.1% formaldehyde crosslink after washing; high values mean tight binding
# Conditions in all cases: protein: recombinant; tags: N-terminal GST; dsDNA, one strand shown
# ERF = target: T1, ERF (Homo sapiens, UniProt P50548 1-548)
# T1 sequence: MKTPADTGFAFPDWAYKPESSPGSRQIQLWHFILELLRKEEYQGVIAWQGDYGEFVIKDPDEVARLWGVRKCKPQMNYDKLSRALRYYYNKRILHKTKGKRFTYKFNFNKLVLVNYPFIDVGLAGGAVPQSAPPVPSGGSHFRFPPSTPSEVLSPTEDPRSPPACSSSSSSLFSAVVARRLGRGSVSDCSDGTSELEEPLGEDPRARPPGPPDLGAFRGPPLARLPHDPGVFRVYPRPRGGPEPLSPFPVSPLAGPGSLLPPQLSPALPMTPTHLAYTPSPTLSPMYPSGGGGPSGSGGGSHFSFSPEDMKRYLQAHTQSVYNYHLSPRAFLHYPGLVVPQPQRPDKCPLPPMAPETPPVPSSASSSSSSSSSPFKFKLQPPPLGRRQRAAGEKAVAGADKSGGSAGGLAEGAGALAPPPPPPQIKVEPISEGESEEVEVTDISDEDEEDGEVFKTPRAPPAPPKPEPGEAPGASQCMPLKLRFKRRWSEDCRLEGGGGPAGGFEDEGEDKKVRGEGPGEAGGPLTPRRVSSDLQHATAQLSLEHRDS
# Method in brief: (§1)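 Human transcription factors carrying a GST fusion were produced in yeast, bound to glutathione beads, tagged with DNA barcodes and pooled together with a tag-only sample. Each pool was held with 200 nmole of a random double-stranded 16-mer DNA library in Tris/NaCl/DTT/glycerol buffer for 30 min at room temperature, then washed, crosslinked in 0.1% formaldehyde, proximity-ligated with BsaI/T4 ligase (1 h, 37 °C), PCR-amplified and sequenced on an Illumina NextSeq500. Binding signal is the read frequency of each hexamer for a given factor divided by its frequency in the tag-only sample.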
# ETV3L = target: T2, ETV3L (Homo sapiens, UniProt Q6ZN32 1-361)
# T2 sequence: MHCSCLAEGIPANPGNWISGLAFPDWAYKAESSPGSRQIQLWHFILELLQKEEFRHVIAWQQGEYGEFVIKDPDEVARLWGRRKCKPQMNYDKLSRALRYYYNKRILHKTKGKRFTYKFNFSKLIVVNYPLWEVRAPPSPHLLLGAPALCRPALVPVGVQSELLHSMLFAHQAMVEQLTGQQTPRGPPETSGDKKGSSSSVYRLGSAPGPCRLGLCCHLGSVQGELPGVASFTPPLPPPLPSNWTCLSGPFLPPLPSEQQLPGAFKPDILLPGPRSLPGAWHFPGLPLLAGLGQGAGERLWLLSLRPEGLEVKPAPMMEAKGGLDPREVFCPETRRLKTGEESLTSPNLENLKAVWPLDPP
# Method in brief: as §1
# ETS2 = target: T3, ETS2 (Homo sapiens, UniProt P15036 1-469)
# T3 sequence: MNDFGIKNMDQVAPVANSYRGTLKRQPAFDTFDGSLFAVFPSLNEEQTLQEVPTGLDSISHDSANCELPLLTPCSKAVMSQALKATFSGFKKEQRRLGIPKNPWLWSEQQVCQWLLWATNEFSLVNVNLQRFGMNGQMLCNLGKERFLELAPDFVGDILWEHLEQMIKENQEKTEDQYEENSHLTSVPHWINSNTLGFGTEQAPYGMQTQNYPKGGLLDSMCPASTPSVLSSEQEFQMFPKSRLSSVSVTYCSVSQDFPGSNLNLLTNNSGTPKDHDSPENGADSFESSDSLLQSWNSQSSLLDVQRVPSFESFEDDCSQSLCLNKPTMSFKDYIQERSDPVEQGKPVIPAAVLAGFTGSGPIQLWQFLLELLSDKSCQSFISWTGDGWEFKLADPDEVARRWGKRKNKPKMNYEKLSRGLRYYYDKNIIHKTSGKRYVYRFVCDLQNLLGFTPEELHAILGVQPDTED
# Method in brief: as §1
# SPDEF = target: T4, SPDEF (Homo sapiens, UniProt O95238 1-335)
# T4 sequence: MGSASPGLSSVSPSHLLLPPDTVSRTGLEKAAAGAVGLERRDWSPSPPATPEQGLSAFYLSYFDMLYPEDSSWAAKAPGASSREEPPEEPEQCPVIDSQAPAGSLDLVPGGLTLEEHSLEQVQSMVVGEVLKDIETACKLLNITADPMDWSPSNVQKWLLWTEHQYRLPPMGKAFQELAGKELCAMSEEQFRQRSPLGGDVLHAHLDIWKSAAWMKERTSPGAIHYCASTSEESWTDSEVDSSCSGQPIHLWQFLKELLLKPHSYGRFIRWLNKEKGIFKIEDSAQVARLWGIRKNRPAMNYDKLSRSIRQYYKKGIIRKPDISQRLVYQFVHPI
# Method in brief: as §1
# ETV7 = target: T5, ETV7 (Homo sapiens, UniProt Q9Y603 1-341)
# T5 sequence: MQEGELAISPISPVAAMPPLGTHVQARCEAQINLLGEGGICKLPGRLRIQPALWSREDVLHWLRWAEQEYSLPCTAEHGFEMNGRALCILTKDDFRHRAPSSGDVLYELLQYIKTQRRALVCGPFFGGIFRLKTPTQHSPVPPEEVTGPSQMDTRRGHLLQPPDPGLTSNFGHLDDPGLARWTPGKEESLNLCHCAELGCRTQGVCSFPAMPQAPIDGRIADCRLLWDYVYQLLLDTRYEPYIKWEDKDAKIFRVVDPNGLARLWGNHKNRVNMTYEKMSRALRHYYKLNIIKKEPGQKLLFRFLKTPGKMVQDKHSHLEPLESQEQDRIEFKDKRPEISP
# Method in brief: as §1
# ELF5 = target: T6, ELF5 (Homo sapiens, UniProt Q9UKW6-2 1-255)
# T6 sequence: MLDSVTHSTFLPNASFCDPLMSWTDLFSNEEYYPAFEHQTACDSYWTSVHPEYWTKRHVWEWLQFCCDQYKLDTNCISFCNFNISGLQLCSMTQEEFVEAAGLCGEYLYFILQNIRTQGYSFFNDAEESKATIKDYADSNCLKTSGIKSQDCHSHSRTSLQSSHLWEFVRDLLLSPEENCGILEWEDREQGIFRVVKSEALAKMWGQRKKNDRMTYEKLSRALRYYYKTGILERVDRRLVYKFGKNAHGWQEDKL
# Method in brief: as §1
# ETV3 = target: T7, ETV3 (Homo sapiens, UniProt P41162-2 1-143)
# T7 sequence: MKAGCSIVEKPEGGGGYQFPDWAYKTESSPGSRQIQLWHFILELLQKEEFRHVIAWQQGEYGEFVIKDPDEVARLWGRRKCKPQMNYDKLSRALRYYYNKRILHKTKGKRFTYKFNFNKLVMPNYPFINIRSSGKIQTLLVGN
# Method in brief: as §1
# ETV6 = ETV6 (Homo sapiens, UniProt P41212 1-452)
# Sequence of ETV6 (P41212 whole entry): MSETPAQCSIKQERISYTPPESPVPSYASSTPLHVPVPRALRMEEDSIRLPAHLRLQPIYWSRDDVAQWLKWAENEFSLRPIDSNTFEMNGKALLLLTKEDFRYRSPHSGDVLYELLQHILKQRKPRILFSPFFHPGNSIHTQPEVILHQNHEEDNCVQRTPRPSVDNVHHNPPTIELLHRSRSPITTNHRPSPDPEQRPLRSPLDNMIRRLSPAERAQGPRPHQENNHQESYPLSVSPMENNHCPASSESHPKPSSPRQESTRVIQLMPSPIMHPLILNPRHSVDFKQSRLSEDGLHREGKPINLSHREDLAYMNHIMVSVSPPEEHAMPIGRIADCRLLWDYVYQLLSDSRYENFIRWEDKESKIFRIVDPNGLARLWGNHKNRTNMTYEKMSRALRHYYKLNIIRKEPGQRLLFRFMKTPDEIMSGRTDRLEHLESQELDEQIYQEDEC
# Method in brief: as §1
sequence,measurement,setting,value
ACTCCA,binding signal,ERF,"1.26 fold enrichment (6-mer frequency, TF over GST control)"
same,binding signal,ETV3L,"1.11 fold enrichment (6-mer frequency, TF over GST control)"
same,binding signal,ETS2,"1.28 fold enrichment (6-mer frequency, TF over GST control)"
same,binding signal,SPDEF,"1.16 fold enrichment (6-mer frequency, TF over GST control)"
same,binding signal,ETV7,"1.18 fold enrichment (6-mer frequency, TF over GST control)"
same,binding signal,ELF5,"1.14 fold enrichment (6-mer frequency, TF over GST control)"
same,binding signal,ETV3,"1.17 fold enrichment (6-mer frequency, TF over GST control)"
same,binding signal,ETV6,"1.13 fold enrichment (6-mer frequency, TF over GST control)"
TTCACC,binding signal,ERF,"1.41 fold enrichment (6-mer frequency, TF over GST control)"
same,binding signal,ETV3L,"1.32 fold enrichment (6-mer frequency, TF over GST control)"
same,binding signal,ETS2,"1.35 fold enrichment (6-mer frequency, TF over GST control)"
same,binding signal,SPDEF,"1.32 fold enrichment (6-mer frequency, TF over GST control)"
same,binding signal,ETV7,"1.3 fold enrichment (6-mer frequency, TF over GST control)"
same,binding signal,ELF5,"1.32 fold enrichment (6-mer frequency, TF over GST control)"
same,binding signal,ETV3,"1.48 fold enrichment (6-mer frequency, TF over GST control)"
same,binding signal,ETV6,"1.35 fold enrichment (6-mer frequency, TF over GST control)"
TACTCG,binding signal,ERF,"1.3 fold enrichment (6-mer frequency, TF over GST control)"
same,binding signal,ETV3L,"1.27 fold enrichment (6-mer frequency, TF over GST control)"
same,binding signal,ETS2,"1.28 fold enrichment (6-mer frequency, TF over GST control)"
same,binding signal,SPDEF,"1.2 fold enrichment (6-mer frequency, TF over GST control)"
same,binding signal,ETV7,"1.27 fold enrichment (6-mer frequency, TF over GST control)"
same,binding signal,ELF5,"1.25 fold enrichment (6-mer frequency, TF over GST control)"
same,binding signal,ETV3,"1.28 fold enrichment (6-mer frequency, TF over GST control)"
same,binding signal,ETV6,"1.28 fold enrichment (6-mer frequency, TF over GST control)"
CCGGTC,binding signal,ERF,"1.1 fold enrichment (6-mer frequency, TF over GST control)"
same,binding signal,ETV3L,"1.13 fold enrichment (6-mer frequency, TF over GST control)"
same,binding signal,ETS2,"1.2 fold enrichment (6-mer frequency, TF over GST control)"
same,binding signal,SPDEF,"1.38 fold enrichment (6-mer frequency, TF over GST control)"
same,binding signal,ETV7,"1.22 fold enrichment (6-mer frequency, TF over GST control)"
same,binding signal,ELF5,"1.13 fold enrichment (6-mer frequency, TF over GST control)"
same,binding signal,ETV3,"1.2 fold enrichment (6-mer frequency, TF over GST control)"
same,binding signal,ETV6,"1.15 fold enrichment (6-mer frequency, TF over GST control)"
AAAAAA,binding signal,ERF,"1.35 fold enrichment (6-mer frequency, TF over GST control)"
same,binding signal,ETV3L,"1.28 fold enrichment (6-mer frequency, TF over GST control)"
same,binding signal,ETS2,"1.34 fold enrichment (6-mer frequency, TF over GST control)"
same,binding signal,SPDEF,"1.21 fold enrichment (6-mer frequency, TF over GST control)"
same,binding signal,ETV7,"1.31 fold enrichment (6-mer frequency, TF over GST control)"
same,binding signal,ELF5,"1.29 fold enrichment (6-mer frequency, TF over GST control)"
same,binding signal,ETV3,"1.33 fold enrichment (6-mer frequency, TF over GST control)"
same,binding signal,ETV6,"1.35 fold enrichment (6-mer frequency, TF over GST control)"
GTACAA,binding signal,ERF,"1.03 fold enrichment (6-mer frequency, TF over GST control)"
same,binding signal,ETV3L,"1.09 fold enrichment (6-mer frequency, TF over GST control)"
same,binding signal,ETS2,"1.1 fold enrichment (6-mer frequency, TF over GST control)"
same,binding signal,SPDEF,"1.06 fold enrichment (6-mer frequency, TF over GST control)"
same,binding signal,ETV7,"1.12 fold enrichment (6-mer frequency, TF over GST control)"
same,binding signal,ELF5,"1.03 fold enrichment (6-mer frequency, TF over GST control)"
same,binding signal,ETV3,"1.11 fold enrichment (6-mer frequency, TF over GST control)"
same,binding signal,ETV6,"1.15 fold enrichment (6-mer frequency, TF over GST control)"
TGTCCG,binding signal,ERF,"1.31 fold enrichment (6-mer frequency, TF over GST control)"
same,binding signal,ETV3L,"1.4 fold enrichment (6-mer frequency, TF over GST control)"
same,binding signal,ETS2,"1.52 fold enrichment (6-mer frequency, TF over GST control)"
same,binding signal,SPDEF,"1.8 fold enrichment (6-mer frequency, TF over GST control)"
same,binding signal,ETV7,"1.51 fold enrichment (6-mer frequency, TF over GST control)"
same,binding signal,ELF5,"1.62 fold enrichment (6-mer frequency, TF over GST control)"
same,binding signal,ETV3,"1.6 fold enrichment (6-mer frequency, TF over GST control)"
same,binding signal,ETV6,"1.55 fold enrichment (6-mer frequency, TF over GST control)"
AATAGG,binding signal,ERF,"1.21 fold enrichment (6-mer frequency, TF over GST control)"
same,binding signal,ETV3L,"1.12 fold enrichment (6-mer frequency, TF over GST control)"
same,binding signal,ETS2,"1.16 fold enrichment (6-mer frequency, TF over GST control)"
same,binding signal,SPDEF,"1.22 fold enrichment (6-mer frequency, TF over GST control)"
same,binding signal,ETV7,"1.27 fold enrichment (6-mer frequency, TF over GST control)"
same,binding signal,ELF5,"1.19 fold enrichment (6-mer frequency, TF over GST control)"
same,binding signal,ETV3,"1.15 fold enrichment (6-mer frequency, TF over GST control)"
same,binding signal,ETV6,"1.27 fold enrichment (6-mer frequency, TF over GST control)"
